In PubChem BioAssay (Tox21):
Inconclusive results are not listed. A call without a number means that no potency is given here. A structure can be active in one record and inactive in another. Calls of active or inactive are those of the source. Calls come from the whole dose curve.

Biological target: Acetylcholinesterase (Homo sapiens) (UniProt P22303)
Experiment: Acetylcholinesterase (AChE) small molecule antagonists: colormetric cell-based qHTS assay (AID 1347395); note: nearly all actives have a fitted effect of over 30% in size
Settings: SH-SY5Y cells AChE activity, colorimetric (Ellman); series mostly up to 115 µM
Outline: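 Cells (SH-SY5Y, 2,000 per well) are seeded and left overnight at 37 C. Compound is added for 30 min, then DTNB and acetylthiocholine for a further 90 min at 37 C before absorbance-based thiocholine detection.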
Potency is the fitted concentration of half-maximal effect.

Chain of Acetylcholinesterase (Homo sapiens) (P22303 whole entry, looked up): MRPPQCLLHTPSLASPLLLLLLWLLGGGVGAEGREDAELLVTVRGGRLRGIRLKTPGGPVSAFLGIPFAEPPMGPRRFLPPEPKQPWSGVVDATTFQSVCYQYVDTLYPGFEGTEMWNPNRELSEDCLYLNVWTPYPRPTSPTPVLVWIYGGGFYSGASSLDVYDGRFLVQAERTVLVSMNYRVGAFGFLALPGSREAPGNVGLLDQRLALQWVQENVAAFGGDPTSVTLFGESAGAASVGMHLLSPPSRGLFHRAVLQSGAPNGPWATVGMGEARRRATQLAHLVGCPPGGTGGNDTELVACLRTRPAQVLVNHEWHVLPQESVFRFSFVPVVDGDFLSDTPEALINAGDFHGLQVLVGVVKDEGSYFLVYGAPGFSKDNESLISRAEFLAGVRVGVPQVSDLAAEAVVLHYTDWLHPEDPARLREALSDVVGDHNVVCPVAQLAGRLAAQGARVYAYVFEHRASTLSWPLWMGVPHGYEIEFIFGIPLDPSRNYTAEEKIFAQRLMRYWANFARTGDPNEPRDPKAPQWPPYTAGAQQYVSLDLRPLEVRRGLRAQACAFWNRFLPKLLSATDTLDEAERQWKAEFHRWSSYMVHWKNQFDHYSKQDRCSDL

Structure (SMILES)	Potency
CC1(C)[C@@H]2CC[C@@]1(C)[C@H](O)C2	inactive
CC1=CCC(=O)O1	inactive
CCC1(C)CC(=O)NC1=O (stereo not given)	inactive
COc1cc(NC(=O)CC(C)=O)c(OC)cc1Cl	inactive
CN1CCN(C2=Nc3cc(F)ccc3Cc3ccccc32)CC1	inactive
O=[N+]([O-])c1cccc(S(=O)(=O)O)c1	inactive
C1CCCNCC1	inactive
CC1=NN(c2ccccc2)C(=O)C1	inactive
O=C(O)c1cc2ccccc2nc1C(=O)O	inactive
C=C(C)C(=O)OCCN(CC)CC	inactive
C=CCc1cc(OC)c(O)c(C(=O)NCCO)c1	inactive
CCOC(=O)/C=C\C(=O)OCC	inactive
CCCCCC1CCCC(=O)O1 (stereo not given)	inactive
C/C=C(\C)C(=O)OC/C=C(\C)CCC=C(C)C	inactive
O=C(N/N=C/c1ccc([N+](=O)[O-])o1)c1ccc(O)cc1	inactive
O=C(O)c1cn(C2CC2)c2cc(Cl)c(F)cc2c1=O	inactive
C1CCN(CN2CCCCC2)CC1	inactive
CCn1c2ccccc2c2ccccc21	inactive
CCCCc1ccc(Cl)cc1	inactive
C=C(C)C(=O)OCCOP(=O)(O)O	inactive

Structure (SMILES)	Potency
O=C(CC(C(=O)OC1CCCCC1)S(=O)(=O)O)OC1CCCCC1 (stereo not given)	inactive
CC(=O)OC(C(=O)c1ccccc1)c1ccccc1 (stereo not given)	inactive
COc1ccc(C(=O)/C(Br)=C\C(=O)O)cc1	inactive
C=C(C)C(=O)OCC(C)O (stereo not given)	inactive
CCCCOC(=O)CCCCCCCCC(=O)OCCCC	inactive
CCCC(CC)c1ccccc1 (stereo not given)	inactive
C=C(C)C(=O)OCCCCCC	inactive
CN(C)c1ccc(N=NS(=O)(=O)O)cc1	inactive
Cc1cc(C(=O)O)ccc1[N+](=O)[O-]	inactive
NS(=O)(=O)c1cc(-c2nn[nH]n2)c(NCc2cccs2)cc1Cl	inactive
O=CCc1ccccc1	inactive
COCCCN	inactive
CCCc1nc(C)c2c(=O)[nH]c(-c3cc(S(=O)(=O)N4CCN(CC)CC4)ccc3OCC)nn12	inactive
O=Cc1ccccc1Cl	inactive
Nc1ncn([C@@H]2O[C@H](CO)[C@@H](O)[C@H]2O)c(=O)n1	inactive
CCCCCCCCOc1ccccc1C(=O)Nc1ccc(C(=O)OCC[N+](C)(CC)CC)cc1	24.5 µM (active)
Clc1cccc(Cl)n1	inactive
O=c1cccc[nH]1	inactive
O=C(O)c1ccc(OCCCOc2ccc(C(=O)O)cc2)cc1	inactive
Oc1ccc2c(c1)CCC2	inactive

Biological target: Acetylcholinesterase (Homo sapiens) (UniProt P22303)
Experiment: Acetylcholinesterase (AChE) small molecule antagonists: enzyme-based qHTS assay (AID 1347397); note: nearly all actives have a fitted effect of over 55% in size
Settings: Potency: AChE enzyme activity inhibition; outcome: AChE enzyme activity inhibition; series mostly up to 115 µM
Outline: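 Recombinant human AChE, dispensed at 50 mU/mL, was preincubated with Tox21 10K compounds or DMSO vehicle for 30 min at room temperature. DTNB plus acetylthiocholine was then added, and thiocholine was measured colorimetrically after a further 10 min.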

Structure (SMILES)	Potency
CC1(C)[C@@H]2CC[C@@]1(C)[C@H](O)C2	inactive
CC1=CCC(=O)O1	inactive
CCC1(C)CC(=O)NC1=O (stereo not given)	inactive
COc1cc(NC(=O)CC(C)=O)c(OC)cc1Cl	inactive
CN1CCN(C2=Nc3cc(F)ccc3Cc3ccccc32)CC1	inactive
O=[N+]([O-])c1cccc(S(=O)(=O)O)c1	inactive
C1CCCNCC1	inactive
CC1=NN(c2ccccc2)C(=O)C1	35.8 µM (active) and inactive
O=C(O)c1cc2ccccc2nc1C(=O)O	inactive
C=C(C)C(=O)OCCN(CC)CC	inactive
C=CCc1cc(OC)c(O)c(C(=O)NCCO)c1	inactive
CCOC(=O)/C=C\C(=O)OCC	inactive
CCCCCC1CCCC(=O)O1 (stereo not given)	inactive
C/C=C(\C)C(=O)OC/C=C(\C)CCC=C(C)C	inactive
O=C(N/N=C/c1ccc([N+](=O)[O-])o1)c1ccc(O)cc1	inactive
O=C(O)c1cn(C2CC2)c2cc(Cl)c(F)cc2c1=O	inactive
C1CCN(CN2CCCCC2)CC1	inactive
CCn1c2ccccc2c2ccccc21	inactive
CCCCc1ccc(Cl)cc1	inactive
C=C(C)C(=O)OCCOP(=O)(O)O	inactive

Structure (SMILES)	Potency
O=C(CC(C(=O)OC1CCCCC1)S(=O)(=O)O)OC1CCCCC1 (stereo not given)	inactive
CC(=O)OC(C(=O)c1ccccc1)c1ccccc1 (stereo not given)	inactive
COc1ccc(C(=O)/C(Br)=C\C(=O)O)cc1	inactive
C=C(C)C(=O)OCC(C)O (stereo not given)	inactive
CCCCOC(=O)CCCCCCCCC(=O)OCCCC	inactive
CCCC(CC)c1ccccc1 (stereo not given)	inactive
C=C(C)C(=O)OCCCCCC	inactive
CN(C)c1ccc(N=NS(=O)(=O)O)cc1	inactive
Cc1cc(C(=O)O)ccc1[N+](=O)[O-]	inactive
NS(=O)(=O)c1cc(-c2nn[nH]n2)c(NCc2cccs2)cc1Cl	inactive
O=CCc1ccccc1	inactive
COCCCN	inactive
CCCc1nc(C)c2c(=O)[nH]c(-c3cc(S(=O)(=O)N4CCN(CC)CC4)ccc3OCC)nn12	inactive
O=Cc1ccccc1Cl	inactive
Nc1ncn([C@@H]2O[C@H](CO)[C@@H](O)[C@H]2O)c(=O)n1	inactive
CCCCCCCCOc1ccccc1C(=O)Nc1ccc(C(=O)OCC[N+](C)(CC)CC)cc1	38.9 µM (active)
Clc1cccc(Cl)n1	inactive
O=c1cccc[nH]1	inactive
O=C(O)c1ccc(OCCCOc2ccc(C(=O)O)cc2)cc1	inactive
Oc1ccc2c(c1)CCC2	inactive
